Inconclusive results are not listed. Calls of active or inactive are those of the source. Unless noted, the call rests on the fitted dose curve; in most records, active means well fitted curve in the direction sought with a large enough effect in the repeat runs; inconclusive means weak or mixed curves; inactive means no such curve, though single readings can be large; an effect the other way counts as inactive or inconclusive.
What was measured:
[1] = qHTS assay to identify small molecule antagonists of the estrogen related receptor (ERR) signaling pathway from Tox21 library - cell viability counter screen (AID 1224834); further: nearly all actives have a fitted effect of over 30% in size; further: potency means the concentration at half of the fitted maximal effect
Procedure, shortened: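 ERR reporter cells, 2,000 per well, rested 6 h, then exposed to compound in DMSO for 17.5 hours at 37 C. Viability read as fluorescence after 30 min with CellTiter-Fluor.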

[2] = molecular target: Luciferin 4-monooxygenase (Photinus pyralis) (UniProt P08659); assay: qHTS assay to identify small molecule inhibitors of firefly luciferase (AID 1224835); further: nearly all actives have a fitted effect of over 25% in size; further: potency means the concentration at half of the fitted maximal effect
Luciferin 4-monooxygenase (Photinus pyralis), sequence (P08659 whole entry, looked up): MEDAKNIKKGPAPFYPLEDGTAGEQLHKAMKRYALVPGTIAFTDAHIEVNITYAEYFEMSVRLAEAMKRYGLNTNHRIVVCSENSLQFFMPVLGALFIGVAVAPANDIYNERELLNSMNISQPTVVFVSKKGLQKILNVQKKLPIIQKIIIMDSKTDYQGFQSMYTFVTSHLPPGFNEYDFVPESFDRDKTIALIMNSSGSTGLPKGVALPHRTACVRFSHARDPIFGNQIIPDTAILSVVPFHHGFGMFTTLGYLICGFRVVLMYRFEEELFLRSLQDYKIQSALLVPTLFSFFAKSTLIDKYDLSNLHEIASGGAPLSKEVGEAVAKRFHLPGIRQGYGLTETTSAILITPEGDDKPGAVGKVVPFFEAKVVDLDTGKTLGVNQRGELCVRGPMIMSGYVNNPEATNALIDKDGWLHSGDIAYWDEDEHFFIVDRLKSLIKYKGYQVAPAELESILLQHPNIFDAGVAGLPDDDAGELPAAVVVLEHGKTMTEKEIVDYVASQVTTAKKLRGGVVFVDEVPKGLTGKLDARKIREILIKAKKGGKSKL
Procedure, shortened: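 Inhibition of purified Photinus luciferase is measured by luminescence. Substrate levels (D-luciferin, ATP) sit at their KM values. Each compound is tested in a concentration series.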

[3] = qHTS assay to identify small molecule agonists of the constitutive androstane receptor (CAR) signaling pathway - cell viability counter screen (AID 1224836); further: nearly all actives have a fitted effect of over 45% in size; further: potency means the concentration at half of the fitted maximal effect
Procedure, shortened: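 Viability read-out: CellTiter-Fluor fluorescence after 23 h compound exposure at 37 C/5% CO2 in double-stable HepG2-CYP2B6-hCAR cells, with PK11195 present at 0.75 uM final; compounds tested in 15-point titration.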

[4] = qHTS assay to identify small molecule antagonists of the constitutive androstane receptor (CAR) signaling pathway - cell viability counter screen (AID 1224837); further: nearly all actives have a fitted effect of over 45% in size; further: potency means the concentration at half of the fitted maximal effect
Procedure, shortened: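 HepG2 cells stably carrying hCAR and CYP2B6-2.2kb reporter, stimulated with 50 nM CITCO and compounds at 15 concentrations for 23 h at 37 C. Viability measured by CellTiter-Fluor fluorescence.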

[5] = molecular target: Nuclear receptor subfamily 1 group I member 3 (Homo sapiens) (UniProt Q14994); assay: qHTS assay to identify small molecule antagonists of the constitutive androstane receptor (CAR) signaling pathway (AID 1224838); further: nearly all actives have a fitted effect of over 40% in size; further: potency means the concentration at half of the fitted maximal effect
Nuclear receptor subfamily 1 group I member 3 (Homo sapiens), sequence (Q14994 whole entry, looked up): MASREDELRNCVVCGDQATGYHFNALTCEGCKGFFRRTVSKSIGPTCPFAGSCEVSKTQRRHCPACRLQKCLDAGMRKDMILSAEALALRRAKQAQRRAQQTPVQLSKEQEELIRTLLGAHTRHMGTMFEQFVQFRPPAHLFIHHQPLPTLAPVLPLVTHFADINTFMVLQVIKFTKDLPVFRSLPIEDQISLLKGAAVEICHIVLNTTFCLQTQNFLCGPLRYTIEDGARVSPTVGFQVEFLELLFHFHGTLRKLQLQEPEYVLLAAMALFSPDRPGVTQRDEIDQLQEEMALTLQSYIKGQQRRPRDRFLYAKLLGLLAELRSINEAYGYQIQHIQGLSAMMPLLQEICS
Procedure, shortened: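 HepG2 cells stably carrying hCAR and a CYP2B6-2.2kb luciferase reporter, seeded 4 hrs before compound (15 concentrations). Stimulated with 50 nM CITCO for 24 hr at 37 C. ONE-Glo luminescence read after 30 min at room temperature.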

[6] = molecular target: Nuclear receptor subfamily 1 group I member 3 (Homo sapiens) (UniProt Q14994); assay: qHTS assay to identify small molecule agonists of the constitutive androstane receptor (CAR) signaling pathway (AID 1224839); further: nearly all actives have a fitted effect of over 15% in size; further: potency means the concentration at half of the fitted maximal effect
Procedure, shortened: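 Luminescence read-out (ONE-Glo, 30 min, room temperature) from double-stable HepG2-CYP2B6-hCAR cells exposed 24 h to 15-point compound series in presence of 0.75 uM PK11195 final.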

[7] = qHTS assay to identify small molecule antagonists of the estrogen related receptor signaling pathway with the pleiotropic PPARgamma coactivator (PGC) from Tox21 10K library - cell viability counter screen (AID 1224840; active means well fitted cell-killing curve with a large enough effect in the repeat runs, not every such curve was filed as active; further: nearly all actives have a fitted effect of over 40% in size; further: potency means the concentration at half of the fitted maximal effect)
Procedure, shortened: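 PGC/ERR cells (2,000/well) plated 6 h, then compound-treated for 17.5 h at 37 C. Viability measured by CellTiter-Fluor fluorescence after 30 min at 37 C, multiplexed with the pathway assay.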

[8] = qHTS assay to identify small molecule antagonists of the estrogen related receptor signaling pathway with the pleiotropic PPARgamma coactivator (PGC) from Tox21 10K library (AID 1224841; call rule not given here; further: actives are mostly falling curves and most rising ones were filed inactive; nearly all actives have a fitted effect of over 50% in size; further: potency means the concentration at half of the fitted maximal effect)
Procedure, shortened: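 PGC/ERR cell line, 2,000 cells/well, pre-incubated 6 hours at 37 C, then exposed to compounds for 18 hours at 37 C; luciferase read with One-Glo luminescence after 30 min at room temperature.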

[9] = qHTS assay to identify small molecule agonists of the estrogen related receptor signaling pathway with the pleiotropic PPARgamma coactivator (PGC) from Tox21 10K library (AID 1224842); further: nearly all actives have a fitted effect of over 15% in size
Procedure, shortened: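 Luminescence from One-Glo (30 min, room temperature) measured after PGC/ERR cells had 18 h at 37 C with pinned compound (23 nL in DMSO). Cells had been seeded at 2,000 per well and pre-incubated 6 h.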

[10] = molecular target: Thyrotropin receptor (Homo sapiens) (UniProt P16473); assay: qHTS assay to identify small molecule agonists of the thyroid stimulating hormone receptor (TSHR) signaling pathway (AID 1224843; calls by dose curve; further: nearly all actives have a fitted effect of over 45% in size; further: potency means the concentration at half of the fitted maximal effect)
Thyrotropin receptor (Homo sapiens), sequence (P16473 whole entry, looked up): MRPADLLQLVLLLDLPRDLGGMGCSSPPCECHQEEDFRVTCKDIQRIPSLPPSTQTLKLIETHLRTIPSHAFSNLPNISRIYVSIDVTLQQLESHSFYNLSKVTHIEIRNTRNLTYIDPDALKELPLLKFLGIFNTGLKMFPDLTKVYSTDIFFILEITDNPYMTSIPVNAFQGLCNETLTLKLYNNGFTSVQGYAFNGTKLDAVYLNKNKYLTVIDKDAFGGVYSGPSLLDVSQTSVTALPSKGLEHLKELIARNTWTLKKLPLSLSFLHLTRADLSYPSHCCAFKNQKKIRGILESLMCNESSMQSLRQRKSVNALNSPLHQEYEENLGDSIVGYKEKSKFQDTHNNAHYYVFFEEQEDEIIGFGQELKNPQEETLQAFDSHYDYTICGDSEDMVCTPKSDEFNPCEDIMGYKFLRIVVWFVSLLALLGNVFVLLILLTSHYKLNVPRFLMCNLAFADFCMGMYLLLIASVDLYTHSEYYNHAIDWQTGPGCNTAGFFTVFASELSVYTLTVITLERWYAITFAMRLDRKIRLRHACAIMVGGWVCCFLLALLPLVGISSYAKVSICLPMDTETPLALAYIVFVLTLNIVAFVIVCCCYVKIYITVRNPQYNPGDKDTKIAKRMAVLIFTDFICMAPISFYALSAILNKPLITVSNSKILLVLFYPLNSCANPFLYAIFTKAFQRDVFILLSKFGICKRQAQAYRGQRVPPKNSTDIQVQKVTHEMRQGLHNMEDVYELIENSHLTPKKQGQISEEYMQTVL
Procedure, shortened: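 Screening of the Tox21 10K collection used HEK293 cells engineered with TSHR at 800 cells per well. After a 30-min room-temperature compound exposure, HTRF cAMP reagents were added and fluorescence recorded 1 h later.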

[11] = qHTS assay to identify small molecule agonists of the hypoxia (HIF-1) signaling pathway - cell viability counter screen (AID 1224844; calls by dose curve; further: nearly all actives have a fitted effect of over 50% in size; further: potency means the concentration at half of the fitted maximal effect)
Procedure, shortened: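 HRE-bla ME-180 cells, 2,000/well in 0.5% dialyzed FBS medium, treated 17 h at 37C with compounds. Viability read in the same wells as the bla reporter, by CellTiter-Glo luminescence after 30 min at room temperature.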

[12] = qHTS assay to identify small molecule agonists of H2AX (AID 1224845; active means well fitted activation curve with a large enough effect in the signal ratio in the repeat runs, not every such curve was filed as active; the % refers to the signal ratio; further: potency means the concentration at half of the fitted maximal effect)
Procedure, shortened: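 Phospho-H2AX Ser139 measured by HTRF (ex 320 nm; em 665 and 620 nm) after 24 hr antibody incubation. Compounds, 15 concentrations, 0.76% DMSO, were applied to CHO-K1 cells for 3hr at 37C before lysis.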

[13] = qHTS assay to identify small molecule antagonists of the estrogen related receptor (ERR) signaling pathway from Tox21 library (AID 1224848); further: nearly all actives have a fitted effect of over 50% in size; further: potency means the concentration at half of the fitted maximal effect
Procedure, shortened: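 Antagonist-mode screen of the Tox21 10K library in an NTP-provided ERR reporter cell line; 18 h compound exposure at 37 C, luminescence measured with ONE-Glo.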

[14] = qHTS assay to identify small molecule agonists of the estrogen related receptor (ERR) signaling pathway from Tox21 library (AID 1224849; calls by dose curve; further: nearly all actives have a fitted effect of over 15% in size); details: ERR reporter cell line, ONE-Glo luciferase, 18 h; at 92.4 µM (top of the series) unless noted
Procedure, shortened: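 ERR reporter cells (NTP line) pre-incubated 6 hours at 37 C, then exposed to compounds for 18 hours at 37 C. ONE-Glo luciferase luminescence was read after 30 minutes at room temperature.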

[15] = qHTS RealTime-Glo MT Cell Viability Assay in HepG2 cells - 24 hour (AID 1224867); further: nearly all actives have a fitted effect of over 50% in size; further: potency means the concentration at half of the fitted maximal effect
Procedure, shortened: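 Compound treatment began 5 h after plating HepG2 cells (600/well) with NanoLuc luciferase and prosubstrate. Plates stayed at 37 C for 40 h; luminescence was captured at six time points, 0 h through 40 h.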

[16] = qHTS RealTime-Glo MT Cell Viability Assay in HEK293 cells - 32 hour (AID 1224868); further: nearly all actives have a fitted effect of over 50% in size; further: potency means the concentration at half of the fitted maximal effect
Procedure, shortened: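 Quantitative high-throughput screen of the Tox21 10K library in HEK293: cells and RealTime-Glo reagents plated together, compound added at 5 h, luminescence monitored through 40 h at 37 C.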

[17] = A CellTox Green Cytotoxicity Assay to monitor cytotoxicity in HEK293 cells - 0 hour (AID 1224869); further: nearly all actives have a fitted effect of over 50% in size
Procedure, shortened: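 HEK293 cells, 600/well, were preincubated 5 hours and then exposed to compounds at 37 C for up to 40 hours. A cell-impermeant cyanine dye staining dead-cell DNA was read by fluorescence at 0, 8, 16, 24, 32 and 40 h time points.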

[18] = qHTS RealTime-Glo MT Cell Viability Assay in HepG2 cells - 40 hour (AID 1224870); further: nearly all actives have a fitted effect of over 50% in size; further: potency means the concentration at half of the fitted maximal effect
Procedure, shortened: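 Real-time viability: cells seeded at 600 per well together with NanoLuc and cell-permeant prosubstrate, compounds added after 5 h incubation. Luminescence tracked at 0, 8, 16, 24, 32 and 40 h of exposure.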

[19] = qHTS assay to identify small molecule agonists of H2AX - cell viability counter screen (AID 1224847; calls by dose curve; further: nearly all actives have a fitted effect of over 30% in size; further: potency means the concentration at half of the fitted maximal effect)
Procedure, shortened: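 CHO-K1 wt, 1000 cells/well, o/n 37C; cpds 15 conc, 3 h 37C, 0.76% DMSO; CellTiter-Glo, 30 min RT, luminescence.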

[20] = qHTS assay to identify small molecule agonists of the hypoxia (HIF-1) signaling pathway (AID 1224846; active means well fitted activation curve with a large enough effect in the signal ratio in the repeat runs, not every such curve was filed as active; the % refers to the signal ratio)
Procedure, shortened: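 HRE-bla ME-180 beta-lactamase reporter cells in medium with 0.5% dialyzed FBS, pre-incubated 5 h then exposed to compounds 17 h at 37C, 5% CO2; reporter induction read with CCF4-AM FRET substrate.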
On the % scale 0 is the no-effect control and ±100 the full control effect.

C=CC(=O)OCCn1c(=O)n(CCOC(=O)C=C)c(=O)n(CCOC(=O)C=C)c1=O
inactive: Potency [2] | Potency [6] | Potency [9] | Potency [13] | activity change, positive = activation [14] -78.2% | Potency [17]
active: Potency [1] 17.2 µM | Potency [3] 48.6 µM | Potency [4] 19.3 µM | Potency [5] 24.3 µM | Potency [7] 15.4 µM | Potency [8] 15.4 µM | Potency [10] 27.3 µM | Potency [11] 12.3 µM | Potency [12] 25.3 µM | Potency [15] 21.9 µM | Potency [16] 11 µM | Potency [18] 19.5 µM

C=CC(=O)OCC(CO)(COCC(COC(=O)C=C)(COC(=O)C=C)COC(=O)C=C)COC(=O)C=C
inactive: Potency [2] | Potency [6] | Potency [17]
active: Potency [1] 4.8 µM | Potency [3] 6.78 µM | Potency [4] 6.04 µM | Potency [5] 5.38 µM | Potency [7] 3.4 µM | Potency [10] 6.04 µM | Potency [11] 2.16 µM | Potency [15] 4.31 µM | Potency [18] 4.31 µM

Cc1cccc(N(C)C(=S)Oc2ccc3c(c2)C2CCC3C2)c1 (stereo unspecified)
active: Potency [6] 21.1 µM
inactive: Potency [1] | Potency [2] | Potency [3] | Potency [4] | Potency [5] | Potency [7] | Potency [8] | Potency [9] | Potency [10] | Potency [11] | Potency [12] | Potency [13] | activity change, positive = activation [14] -2.97% [at 42.5 µM] | Potency [16] | Potency [17] | Potency [18]

Clc1ccc(C(Cn2ccnc2)OCc2ccc(Sc3ccccc3)cc2)c(Cl)c1 (stereo unspecified)
inactive: Potency [1] | Potency [2] | Potency [3] | Potency [4] | Potency [5] | Potency [6] | Potency [7] | Potency [10] | Potency [11] | Potency [19] | Potency [15] | Potency [16] | Potency [17] | Potency [18]

COC(=O)c1cc(Cl)ccc1OC
inactive: Potency [1] | Potency [2] | Potency [3] | Potency [4] | Potency [5] | Potency [6] | Potency [7] | Potency [10] | Potency [11] | Potency [12] | Potency [20] | Potency [19] | Potency [15] | Potency [16] | Potency [17] | Potency [18]

C/C(=C(/OCCOc1ccc(Cl)cc1)c1ccc(Cl)cc1Cl)n1ccnc1
inactive: Potency [1] | Potency [2] | Potency [3] | Potency [4] | Potency [5] | Potency [6] | Potency [7] | Potency [10] | Potency [12] | Potency [19] | Potency [15] | Potency [17] | Potency [18]

Cc1cc(CCN2CCN(c3nsc4ccccc34)CC2)cc2c1NC(=O)CC2(C)C
inactive: Potency [2] | Potency [5] | Potency [9] | Potency [12] | activity change, positive = activation [14] -74.7% | Potency [17]
active: Potency [1] 30.6 µM | Potency [3] 48.6 µM | Potency [4] 54.5 µM | Potency [6] 21.7 µM | Potency [7] 27.3 µM | Potency [8] 7.7 µM | Potency [11] 38.9 µM | Potency [19] 113 µM | Potency [13] 5.45 µM | Potency [15] 54.9 µM | Potency [16] 7.76 µM

O=c1[nH]cnc2nc[nH]c12
inactive: Potency [1] | Potency [2] | Potency [3] | Potency [4] | Potency [5] | Potency [6] | Potency [7] | Potency [8] | Potency [9] | Potency [10] | Potency [11] | Potency [12] | Potency [20] | Potency [13] | activity change, positive = activation [14] 9.65% [at 42.5 µM] | Potency [15] | Potency [16] | Potency [17] | Potency [18]

Cc1cc(O)c(Cl)c(C)c1Cl
active: Potency [19] 101 µM
inactive: Potency [1] | Potency [2] | Potency [3] | Potency [4] | Potency [5] | Potency [6] | Potency [7] | Potency [8] | Potency [9] | Potency [10] | Potency [11] | Potency [12] | Potency [20] | Potency [13] | activity change, positive = activation [14] 1.15% | Potency [15] | Potency [16] | Potency [17] | Potency [18]

O=c1[nH]sc2cc(Cl)ccc12
active: Potency [2] 17.4 µM | Potency [5] 0.001 µM | Potency [8] 0.298 µM | Potency [11] 0.535 µM | Potency [13] 0.106 µM | Potency [15] 26.8 µM
inactive: Potency [1] | Potency [3] | Potency [4] | Potency [6] | Potency [7] | Potency [9] | Potency [10] | Potency [12] | Potency [19] | activity change, positive = activation [14] -42.9% [at 42.5 µM] | Potency [16] | Potency [17]

Clc1ccc2n[nH]nc2c1
inactive: Potency [1] | Potency [2] | Potency [3] | Potency [4] | Potency [5] | Potency [6] | Potency [7] | Potency [10] | Potency [11] | Potency [12] | Potency [19] | Potency [15] | Potency [16] | Potency [17] | Potency [18]

CCC(C)Nc1ccc(NC(C)CC)cc1 (stereo unspecified)
active: Potency [1] 19.7 µM | Potency [2] 40.7 µM | Potency [3] 19.7 µM | Potency [4] 31.2 µM | Potency [5] 27.8 µM | Potency [7] 15.7 µM | Potency [8] 8.8 µM | Potency [11] 12.5 µM | Potency [19] 23 µM | Potency [13] 6.23 µM | Potency [15] 17.7 µM | Potency [16] 4.45 µM | Potency [18] 17.7 µM
inactive: Potency [6] | Potency [9] | activity change, positive = activation [14] -80.2% | Potency [17]

From PubChem BioAssay (Tox21)
